# Test results published in the supplement of paper PMC11732987, “Enantioselective OTUD7B fragment discovery through chemoproteomics screening and high-throughput optimisation” (Communications Chemistry, 2025).
# Unmarked numbers belong to inactive results.
# How the values were obtained:
# Assay in all cases: log2 ratio of Biotin-Ahx-Ub-VS probe labelling (fragment/DMSO); higher = less target engagement (more negative = stronger competition), active = hit call of the paper (q ≤ 0.05, log2 ratio ≤ -1)
# Conditions in all cases: compound concentration: 200 uM; treatment time: 3 h
# USP19 = biological target: T1, USP19 (UniProt O94966)
# T1 sequence (whole entry): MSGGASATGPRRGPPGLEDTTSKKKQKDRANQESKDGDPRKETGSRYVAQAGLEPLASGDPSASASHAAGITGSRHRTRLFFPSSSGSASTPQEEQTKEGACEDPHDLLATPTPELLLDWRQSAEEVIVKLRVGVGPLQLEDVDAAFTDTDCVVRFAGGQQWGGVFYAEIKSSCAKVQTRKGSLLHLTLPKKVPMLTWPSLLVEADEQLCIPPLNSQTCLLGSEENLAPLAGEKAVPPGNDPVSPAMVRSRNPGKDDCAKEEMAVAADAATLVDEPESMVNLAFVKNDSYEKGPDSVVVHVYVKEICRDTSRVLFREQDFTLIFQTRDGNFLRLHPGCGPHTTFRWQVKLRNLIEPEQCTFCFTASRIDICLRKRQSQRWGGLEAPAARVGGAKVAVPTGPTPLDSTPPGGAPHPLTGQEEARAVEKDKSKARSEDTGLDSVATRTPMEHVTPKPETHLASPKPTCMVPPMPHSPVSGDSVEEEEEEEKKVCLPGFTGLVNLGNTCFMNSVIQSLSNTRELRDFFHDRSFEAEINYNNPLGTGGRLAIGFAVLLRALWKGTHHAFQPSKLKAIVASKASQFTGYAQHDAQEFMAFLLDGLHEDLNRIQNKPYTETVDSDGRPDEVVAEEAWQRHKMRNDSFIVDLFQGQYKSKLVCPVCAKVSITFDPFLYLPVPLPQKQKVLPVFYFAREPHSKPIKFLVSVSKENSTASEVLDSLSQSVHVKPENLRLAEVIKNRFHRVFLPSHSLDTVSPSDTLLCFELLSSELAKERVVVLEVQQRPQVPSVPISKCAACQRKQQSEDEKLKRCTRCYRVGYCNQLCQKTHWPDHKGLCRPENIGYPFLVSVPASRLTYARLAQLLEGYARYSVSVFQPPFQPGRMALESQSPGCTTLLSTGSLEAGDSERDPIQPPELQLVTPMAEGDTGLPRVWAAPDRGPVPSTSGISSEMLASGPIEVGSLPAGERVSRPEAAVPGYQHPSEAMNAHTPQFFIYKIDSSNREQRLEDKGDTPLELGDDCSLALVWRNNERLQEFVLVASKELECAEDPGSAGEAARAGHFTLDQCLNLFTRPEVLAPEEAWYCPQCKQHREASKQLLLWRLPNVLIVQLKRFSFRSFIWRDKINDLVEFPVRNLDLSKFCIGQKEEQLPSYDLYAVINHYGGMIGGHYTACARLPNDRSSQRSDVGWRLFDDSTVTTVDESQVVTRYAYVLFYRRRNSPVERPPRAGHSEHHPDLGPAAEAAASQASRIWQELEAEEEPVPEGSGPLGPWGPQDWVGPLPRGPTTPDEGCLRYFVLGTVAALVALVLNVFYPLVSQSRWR
# In short: (§1)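 Labelling with Biotin-Ahx-Ub-VS (0.5 µM final, 1 h) followed a 3 h triplicate treatment of HEK293T lysate (495 µg per sample, Tris/CHAPS/IGEPAL buffer with protease inhibitors) with fragment at 200 µM or vehicle. Labelled DUBs were NeutrAvidin-enriched, digested with LysC and trypsin, and run by diaPASEF LC-MS/MS. The values, average log2 fragment/vehicle ratios by unpaired t-test, come from global-median-normalised Spectronaut label-free quantities. Proteins with ≥2 unique peptides were used.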
# USP22 = biological target: T2, USP22 (UniProt Q9UPT9)
# T2 sequence (whole entry): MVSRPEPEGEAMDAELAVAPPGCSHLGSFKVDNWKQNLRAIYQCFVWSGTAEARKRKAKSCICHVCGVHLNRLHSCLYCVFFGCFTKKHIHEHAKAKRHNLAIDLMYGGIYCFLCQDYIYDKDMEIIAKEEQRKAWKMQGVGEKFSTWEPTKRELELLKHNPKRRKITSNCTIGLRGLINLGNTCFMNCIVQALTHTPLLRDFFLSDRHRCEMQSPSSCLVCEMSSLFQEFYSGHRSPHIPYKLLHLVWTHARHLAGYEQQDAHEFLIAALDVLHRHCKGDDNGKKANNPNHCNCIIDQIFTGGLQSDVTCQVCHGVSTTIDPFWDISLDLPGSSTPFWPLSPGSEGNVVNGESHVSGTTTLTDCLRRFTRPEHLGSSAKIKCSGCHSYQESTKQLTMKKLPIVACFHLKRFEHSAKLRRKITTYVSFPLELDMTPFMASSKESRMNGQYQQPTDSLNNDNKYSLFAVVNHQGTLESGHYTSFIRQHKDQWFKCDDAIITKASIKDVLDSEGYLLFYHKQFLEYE
# In short: as §1
# USP24 = USP24 (UniProt Q9UPU5)
# Chain of USP24 (Q9UPU5 whole entry): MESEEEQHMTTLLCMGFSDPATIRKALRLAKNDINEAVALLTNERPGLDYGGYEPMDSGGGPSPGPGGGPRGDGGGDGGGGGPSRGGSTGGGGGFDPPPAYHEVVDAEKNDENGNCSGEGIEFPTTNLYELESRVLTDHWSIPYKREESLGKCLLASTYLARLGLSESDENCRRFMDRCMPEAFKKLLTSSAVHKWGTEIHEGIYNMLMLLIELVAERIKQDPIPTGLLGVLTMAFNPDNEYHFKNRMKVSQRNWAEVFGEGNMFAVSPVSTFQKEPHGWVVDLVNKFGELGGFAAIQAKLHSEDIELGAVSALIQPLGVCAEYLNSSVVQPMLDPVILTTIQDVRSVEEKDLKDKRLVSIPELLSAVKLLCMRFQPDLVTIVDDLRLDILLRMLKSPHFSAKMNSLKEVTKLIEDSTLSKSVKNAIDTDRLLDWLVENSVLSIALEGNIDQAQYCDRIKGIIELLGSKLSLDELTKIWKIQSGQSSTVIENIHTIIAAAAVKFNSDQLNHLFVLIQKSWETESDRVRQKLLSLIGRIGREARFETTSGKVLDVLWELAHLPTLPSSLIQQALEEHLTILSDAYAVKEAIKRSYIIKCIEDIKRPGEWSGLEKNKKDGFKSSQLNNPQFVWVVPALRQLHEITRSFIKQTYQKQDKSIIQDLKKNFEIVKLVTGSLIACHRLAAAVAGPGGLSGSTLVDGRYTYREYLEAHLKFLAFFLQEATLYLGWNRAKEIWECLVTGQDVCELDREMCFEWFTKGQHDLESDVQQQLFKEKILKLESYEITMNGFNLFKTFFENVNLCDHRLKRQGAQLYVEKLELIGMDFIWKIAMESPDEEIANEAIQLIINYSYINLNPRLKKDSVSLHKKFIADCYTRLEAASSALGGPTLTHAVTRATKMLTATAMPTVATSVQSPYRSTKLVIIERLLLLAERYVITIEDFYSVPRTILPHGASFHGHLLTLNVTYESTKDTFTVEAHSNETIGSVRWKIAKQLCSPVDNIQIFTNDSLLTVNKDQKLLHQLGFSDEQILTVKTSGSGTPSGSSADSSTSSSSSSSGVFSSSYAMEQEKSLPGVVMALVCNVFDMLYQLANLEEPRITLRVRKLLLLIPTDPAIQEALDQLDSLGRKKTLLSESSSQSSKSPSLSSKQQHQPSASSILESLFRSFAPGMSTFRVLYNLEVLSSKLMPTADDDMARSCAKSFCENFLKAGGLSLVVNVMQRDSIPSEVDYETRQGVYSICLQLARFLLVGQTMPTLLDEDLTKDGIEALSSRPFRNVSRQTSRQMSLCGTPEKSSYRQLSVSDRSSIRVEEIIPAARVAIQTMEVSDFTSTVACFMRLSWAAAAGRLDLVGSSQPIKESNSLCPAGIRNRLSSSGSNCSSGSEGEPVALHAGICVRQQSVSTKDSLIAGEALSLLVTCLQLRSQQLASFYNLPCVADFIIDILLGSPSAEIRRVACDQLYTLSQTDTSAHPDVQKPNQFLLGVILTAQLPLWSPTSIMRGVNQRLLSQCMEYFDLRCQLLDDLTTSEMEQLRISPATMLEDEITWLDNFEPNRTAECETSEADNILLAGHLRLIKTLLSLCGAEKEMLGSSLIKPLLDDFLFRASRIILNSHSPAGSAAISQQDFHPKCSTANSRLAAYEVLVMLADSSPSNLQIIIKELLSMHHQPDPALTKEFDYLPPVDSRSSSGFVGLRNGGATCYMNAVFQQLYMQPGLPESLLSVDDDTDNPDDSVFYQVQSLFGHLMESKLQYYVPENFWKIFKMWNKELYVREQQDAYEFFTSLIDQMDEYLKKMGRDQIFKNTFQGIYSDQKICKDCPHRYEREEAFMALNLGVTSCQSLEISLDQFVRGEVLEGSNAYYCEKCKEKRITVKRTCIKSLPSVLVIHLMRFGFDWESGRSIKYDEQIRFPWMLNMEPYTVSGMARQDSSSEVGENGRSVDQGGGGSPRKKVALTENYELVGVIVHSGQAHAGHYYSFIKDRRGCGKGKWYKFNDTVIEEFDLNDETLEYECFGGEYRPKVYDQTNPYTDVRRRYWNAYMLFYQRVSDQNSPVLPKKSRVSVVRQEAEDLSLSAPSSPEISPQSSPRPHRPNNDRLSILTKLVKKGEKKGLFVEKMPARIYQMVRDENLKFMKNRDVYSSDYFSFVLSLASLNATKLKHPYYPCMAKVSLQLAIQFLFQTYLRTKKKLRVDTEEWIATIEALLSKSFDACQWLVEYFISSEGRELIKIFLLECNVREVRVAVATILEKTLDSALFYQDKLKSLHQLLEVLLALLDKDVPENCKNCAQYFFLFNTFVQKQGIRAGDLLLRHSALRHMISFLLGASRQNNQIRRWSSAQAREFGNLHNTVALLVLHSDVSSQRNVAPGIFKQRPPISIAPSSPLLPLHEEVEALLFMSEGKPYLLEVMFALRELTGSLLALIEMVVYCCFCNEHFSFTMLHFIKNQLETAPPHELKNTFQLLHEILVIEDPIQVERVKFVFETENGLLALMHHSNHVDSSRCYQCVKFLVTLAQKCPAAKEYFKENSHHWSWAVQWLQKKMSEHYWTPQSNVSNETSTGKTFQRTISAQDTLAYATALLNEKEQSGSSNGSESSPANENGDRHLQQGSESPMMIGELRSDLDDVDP
# In short: as §1
# USP25 = biological target: T3, USP25 (UniProt Q9UHP3)
# T3 sequence (whole entry): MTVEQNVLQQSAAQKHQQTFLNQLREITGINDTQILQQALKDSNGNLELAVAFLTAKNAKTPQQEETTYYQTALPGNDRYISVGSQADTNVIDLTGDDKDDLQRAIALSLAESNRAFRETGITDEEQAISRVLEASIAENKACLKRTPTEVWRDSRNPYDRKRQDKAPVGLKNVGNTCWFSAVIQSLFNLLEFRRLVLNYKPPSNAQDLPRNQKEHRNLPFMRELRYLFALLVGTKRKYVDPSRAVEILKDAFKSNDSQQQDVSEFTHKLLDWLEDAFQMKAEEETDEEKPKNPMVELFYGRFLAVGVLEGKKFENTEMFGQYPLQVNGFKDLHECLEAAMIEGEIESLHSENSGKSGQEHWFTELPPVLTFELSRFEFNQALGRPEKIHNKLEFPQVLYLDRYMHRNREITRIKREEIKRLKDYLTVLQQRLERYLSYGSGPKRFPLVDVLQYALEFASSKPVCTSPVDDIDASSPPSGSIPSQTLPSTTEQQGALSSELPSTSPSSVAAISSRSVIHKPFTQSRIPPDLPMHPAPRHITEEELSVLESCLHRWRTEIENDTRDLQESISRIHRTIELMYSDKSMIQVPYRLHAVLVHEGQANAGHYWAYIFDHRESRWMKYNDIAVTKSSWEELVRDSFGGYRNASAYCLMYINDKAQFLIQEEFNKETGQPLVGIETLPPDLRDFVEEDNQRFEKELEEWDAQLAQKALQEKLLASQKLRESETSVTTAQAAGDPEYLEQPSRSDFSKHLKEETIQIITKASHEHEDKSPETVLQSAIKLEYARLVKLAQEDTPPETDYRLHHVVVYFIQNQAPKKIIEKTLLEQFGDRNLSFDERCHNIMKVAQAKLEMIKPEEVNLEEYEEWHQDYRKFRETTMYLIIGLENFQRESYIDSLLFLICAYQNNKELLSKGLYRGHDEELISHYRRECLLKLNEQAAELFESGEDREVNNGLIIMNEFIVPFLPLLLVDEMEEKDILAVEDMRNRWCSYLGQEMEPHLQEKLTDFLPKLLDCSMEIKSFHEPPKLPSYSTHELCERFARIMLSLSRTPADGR
# In short: as §1
# USP28 = biological target: T4, USP28 (UniProt Q96RU2)
# T4 sequence (whole entry): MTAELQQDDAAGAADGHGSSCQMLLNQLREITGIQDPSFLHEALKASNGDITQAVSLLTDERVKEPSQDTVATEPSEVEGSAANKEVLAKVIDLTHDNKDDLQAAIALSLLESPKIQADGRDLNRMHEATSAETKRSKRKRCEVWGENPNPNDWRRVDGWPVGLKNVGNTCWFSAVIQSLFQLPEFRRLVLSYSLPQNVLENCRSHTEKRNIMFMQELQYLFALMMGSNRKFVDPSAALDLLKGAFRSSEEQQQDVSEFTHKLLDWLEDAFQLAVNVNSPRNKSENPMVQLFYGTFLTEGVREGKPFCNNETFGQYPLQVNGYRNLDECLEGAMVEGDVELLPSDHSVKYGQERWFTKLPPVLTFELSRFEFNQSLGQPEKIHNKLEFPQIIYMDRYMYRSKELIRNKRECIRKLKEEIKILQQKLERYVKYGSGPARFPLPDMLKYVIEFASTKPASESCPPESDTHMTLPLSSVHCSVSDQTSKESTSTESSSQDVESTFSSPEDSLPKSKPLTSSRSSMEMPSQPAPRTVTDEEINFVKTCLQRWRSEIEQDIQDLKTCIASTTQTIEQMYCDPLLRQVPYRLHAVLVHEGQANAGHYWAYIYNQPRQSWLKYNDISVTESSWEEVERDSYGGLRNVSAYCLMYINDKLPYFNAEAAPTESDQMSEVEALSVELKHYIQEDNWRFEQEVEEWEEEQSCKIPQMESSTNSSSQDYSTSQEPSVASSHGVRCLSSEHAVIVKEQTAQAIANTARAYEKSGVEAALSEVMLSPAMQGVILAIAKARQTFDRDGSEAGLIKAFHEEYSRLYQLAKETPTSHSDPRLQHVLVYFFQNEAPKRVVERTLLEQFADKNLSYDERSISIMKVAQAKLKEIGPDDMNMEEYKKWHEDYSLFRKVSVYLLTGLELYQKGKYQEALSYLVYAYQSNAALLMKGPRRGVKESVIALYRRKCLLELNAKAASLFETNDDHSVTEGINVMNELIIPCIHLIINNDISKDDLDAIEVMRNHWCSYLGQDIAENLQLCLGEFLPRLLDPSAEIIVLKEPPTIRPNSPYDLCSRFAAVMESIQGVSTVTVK
# In short: as §1
smiles,measurement,setting,value
O=C(CCl)N[C@H]1CC[C@@H](CO)CC1,log2 ratio of Biotin-Ahx-Ub-VS probe labelling,USP19,-0.828
same,log2 ratio of Biotin-Ahx-Ub-VS probe labelling,USP22,-0.256
same,log2 ratio of Biotin-Ahx-Ub-VS probe labelling,USP24,-1.05 (active)
same,log2 ratio of Biotin-Ahx-Ub-VS probe labelling,USP25,-0.739
same,log2 ratio of Biotin-Ahx-Ub-VS probe labelling,USP28,-1.09 (active)
